MPTP block – inhibitors of mitochondrial permeability transition pore | isolated mouse mitochondria, Ca2+ swelling absorbance, 30 min | actives 1.4% (n = 360,000) | AID 602449 | inhibition, % at 10 µM;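 active means inhibition of 50% or more, scaled per plate between neutral and stimulator controls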;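 further: 0% = DMSO wells given calcium and 100% = 1 mM EGTA wells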
aDG glyco up – increases alpha dystroglycan glycosylation. Pro5-aDG cells, alpha-DG glycosylation AlphaScreen (IIH6); 0% Pro5, 100% B10-LARGE cell signal. actives 0.22% (n = 360,000). activation, % at 10 µM. AID 624168;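 active means activation of at least 8% versus controls, or a plate z-score of at least 8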;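 further: Pro5 are CHO cells carrying HIG-tagged alpha-DG that lacks glycosylation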
H9c2 protect – myocardial damage modulation in H9c2 cells; protection from H2O2 cell death, % at 20 µM; AID 588492; H9c2 cardiomyocytes, H2O2 injury protection, ATPLite, 2 h; actives 0.63% (n = 360,000);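 active means compounds giving at least 50% protection of heart cells from peroxide-induced death in the single-dose screen, raw or plate-pattern-corrected value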;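 further: 0% = DMSO wells with peroxide and 100% = DMSO wells without peroxide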
SUMO Mot1 rescue – inhibitors of SUMOylation pathway: yeast Mot1-301 growth rescue. S. cerevisiae Mot1-301 growth rescue, ATP luminescence, 38.5C; percent above DMSO median, 100 means doubled. AID 2716. actives 1% (n = 320,000). growth rescue, % at 18.8 µM;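 active means every valid replicate shows activation above 250% relative to neutral control wells; inactive means the rest, any valid replicate at or below 250%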;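 further: OY570 slx delta 5 strain wells were the positive control but not used for scaling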
CR mimetic SO – lowers age-related superoxide in aged yeast cells; actives 0.18% (n = 330,000); AID 2690; S. cerevisiae aged cells, superoxide DHE fluorescence; hits give low values; superoxide response (% of plate mean), % at 10 µM;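 active means superoxide response under a set limit, about three screen SD below normal, cut at about 65% in these data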;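 further: yeast aged for seven days with compound at 30 °C before DHE staining; 100% = average MFI of all compound-treated wells on the plate with controls excluded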
FAS-TE inh – inhibitors of human fatty acid synthase thioesterase domain; recombinant FAS-TE, OMFH fluorogenic substrate, fluorescence endpoint; actives 0.67% (n = 360,000); inhibition, % at 15 µM; P49327;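 active means compounds whose normalised, plate-corrected inhibition of enzyme fluorescence in the single-dose primary screen is 50% or more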;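 further: 0% = DMSO with enzyme and 100% = substrate without enzyme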
Target sequence (P49327 whole entry, looked up, the tested form may be a part): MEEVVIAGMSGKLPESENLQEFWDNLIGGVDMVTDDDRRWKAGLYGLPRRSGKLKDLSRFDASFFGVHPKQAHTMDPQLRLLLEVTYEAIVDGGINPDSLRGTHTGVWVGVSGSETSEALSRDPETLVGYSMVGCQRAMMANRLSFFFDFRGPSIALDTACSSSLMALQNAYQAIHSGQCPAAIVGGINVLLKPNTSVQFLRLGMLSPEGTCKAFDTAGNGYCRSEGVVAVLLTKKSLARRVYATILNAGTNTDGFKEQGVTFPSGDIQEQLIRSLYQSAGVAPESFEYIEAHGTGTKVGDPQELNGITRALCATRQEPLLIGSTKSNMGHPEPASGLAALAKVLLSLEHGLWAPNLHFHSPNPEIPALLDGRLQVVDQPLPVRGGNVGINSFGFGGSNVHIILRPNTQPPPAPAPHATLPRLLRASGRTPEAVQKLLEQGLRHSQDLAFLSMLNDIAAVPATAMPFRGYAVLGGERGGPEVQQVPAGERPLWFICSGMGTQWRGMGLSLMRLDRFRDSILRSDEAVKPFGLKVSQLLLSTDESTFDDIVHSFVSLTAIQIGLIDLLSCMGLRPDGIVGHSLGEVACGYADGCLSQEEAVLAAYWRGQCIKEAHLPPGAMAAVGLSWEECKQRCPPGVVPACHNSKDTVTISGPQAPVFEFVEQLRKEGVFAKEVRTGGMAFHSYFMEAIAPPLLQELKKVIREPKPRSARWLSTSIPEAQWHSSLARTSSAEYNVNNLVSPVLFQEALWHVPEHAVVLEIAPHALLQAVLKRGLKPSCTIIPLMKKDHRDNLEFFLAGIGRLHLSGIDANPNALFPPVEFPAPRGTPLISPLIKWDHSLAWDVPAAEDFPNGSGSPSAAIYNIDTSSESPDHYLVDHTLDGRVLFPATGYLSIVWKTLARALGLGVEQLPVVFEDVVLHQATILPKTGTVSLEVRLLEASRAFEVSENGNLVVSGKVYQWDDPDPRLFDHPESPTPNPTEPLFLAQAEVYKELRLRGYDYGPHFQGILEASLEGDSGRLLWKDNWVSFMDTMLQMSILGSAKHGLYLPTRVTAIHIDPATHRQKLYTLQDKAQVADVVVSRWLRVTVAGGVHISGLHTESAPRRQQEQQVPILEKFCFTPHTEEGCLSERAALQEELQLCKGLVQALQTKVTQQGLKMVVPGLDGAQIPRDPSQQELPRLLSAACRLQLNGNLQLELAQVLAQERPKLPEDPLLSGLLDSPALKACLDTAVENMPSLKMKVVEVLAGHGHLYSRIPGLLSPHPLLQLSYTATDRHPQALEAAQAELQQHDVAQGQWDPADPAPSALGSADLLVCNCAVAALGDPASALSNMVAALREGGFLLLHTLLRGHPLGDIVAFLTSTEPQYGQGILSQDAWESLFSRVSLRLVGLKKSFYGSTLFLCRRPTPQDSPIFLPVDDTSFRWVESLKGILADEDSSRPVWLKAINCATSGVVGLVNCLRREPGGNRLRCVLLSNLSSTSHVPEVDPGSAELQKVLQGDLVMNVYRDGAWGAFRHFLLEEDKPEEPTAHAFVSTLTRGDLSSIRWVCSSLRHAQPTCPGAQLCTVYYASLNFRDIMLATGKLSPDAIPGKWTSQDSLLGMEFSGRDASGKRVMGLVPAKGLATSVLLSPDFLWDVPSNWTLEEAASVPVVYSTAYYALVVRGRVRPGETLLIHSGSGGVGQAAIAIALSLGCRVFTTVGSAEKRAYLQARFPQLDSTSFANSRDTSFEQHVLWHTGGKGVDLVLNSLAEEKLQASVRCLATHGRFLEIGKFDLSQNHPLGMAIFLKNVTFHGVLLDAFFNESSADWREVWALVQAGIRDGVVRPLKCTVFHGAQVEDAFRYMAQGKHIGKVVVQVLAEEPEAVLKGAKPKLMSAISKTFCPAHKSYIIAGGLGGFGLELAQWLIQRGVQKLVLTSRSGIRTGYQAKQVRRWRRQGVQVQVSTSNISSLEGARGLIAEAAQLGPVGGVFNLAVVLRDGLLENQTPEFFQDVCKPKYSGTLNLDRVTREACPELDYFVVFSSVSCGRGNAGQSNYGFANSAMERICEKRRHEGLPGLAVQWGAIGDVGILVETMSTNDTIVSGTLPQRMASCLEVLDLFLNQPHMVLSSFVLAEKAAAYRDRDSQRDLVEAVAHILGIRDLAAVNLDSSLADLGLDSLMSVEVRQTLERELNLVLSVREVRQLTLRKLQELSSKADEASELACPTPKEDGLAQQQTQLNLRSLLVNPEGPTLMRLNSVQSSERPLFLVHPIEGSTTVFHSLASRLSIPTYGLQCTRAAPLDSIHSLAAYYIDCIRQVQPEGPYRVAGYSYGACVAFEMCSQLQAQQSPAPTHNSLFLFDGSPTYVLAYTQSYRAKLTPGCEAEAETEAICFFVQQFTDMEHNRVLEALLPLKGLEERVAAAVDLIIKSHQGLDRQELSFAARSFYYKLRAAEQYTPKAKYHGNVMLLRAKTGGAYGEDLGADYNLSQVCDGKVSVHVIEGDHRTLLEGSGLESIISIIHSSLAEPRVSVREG
CR mimetic CP – yeast aging superoxide inhibition, cherry pick confirmation; shares compounds with CR mimetic SO; S. cerevisiae aging, superoxide DHE fluorescence; hits give low values; superoxide response (% of plate), % at 10 µM; actives 1% (n = 850);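 active means superoxide signal below 65% of the plate average of sample wells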;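 further: cells aged with compound for 7 days at 30 degrees C before staining; 100% equals mean DHE fluorescence of all compound wells on the plate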
DHE fluor count – DHE fluorescence interference, counter-screen artifact; shares compounds with CR mimetic SO; S. cerevisiae BY4741, flow cytometry; hits give low values; fluorescence response, % at 10 µM; 850 tested, under 10 active; AID 435000;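 active means fluorescence response below 15%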;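 further: percent of the mean fluorescence averaged over all compound wells on the plate; lower means stronger quenching of DHE signal or ROS scavenging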
Yeast Mot1 SUMO – SUMO pathway inhibitors in yeast Mot1-301 growth. 2,300 tested, under 10 active. shares compounds with SUMO Mot1 rescue. growth activity, percent, % at 42 µM. S. cerevisiae Mot1-301 galactose growth, ATP luminescence, 24 h; -100 = growth of slx-deleted rescue strain. AID 493004;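 active means Signal drops as the depositor expects, and the fitted half-maximal dose is no more than ten times the top valid tested dose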;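 further: more negative values mean stronger growth rescue toward the control strain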
Rh123 counter – Rhodamine 123 counter-screen of mitochondrial pore hits. shares compounds with MPTP block. isolated mitochondria, membrane potential, Rhodamine 123 fluorescence. inhibition, % at 10 µM. actives 78% (n = 5,000). AID 624504; in the data active means inhibition above about 22%;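 further: 0% = DMSO vehicle and 100% = positive control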
MPTP abs DR – MPTP inhibition, dose response swelling confirmation | shares compounds with MPTP block | isolated mitochondria swelling, absorbance | IC50, µM | actives 58% (n = 780) | AID 651561; in the data active means IC50 below about 20 µM
MPTP cs DR – MPTP inhibitor counter-screen activity, dose response; shares compounds with MPTP block; isolated mitochondria counterscreen, fluorescence read-out; IC50, µM; actives 49% (n = 780); in the data active means IC50 below about 80 µM
aDG conf – confirmation of alpha dystroglycan glycosylation activators; shares compounds with aDG glyco up; Pro5-aDG cells, alpha-DG glycosylation, IIH6 AlphaLISA; scaled to LARGE-overexpressing B10 cells as 100%; activation, % at 10 µM (by protocol); actives 17% (n = 600); AID 651671;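 active means activation of at least 7% in one or more replicates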;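 further: cells exposed to compound for two days before detection; 0% = DMSO-treated Pro5 cells and 100% = DMSO-treated B10-LARGE cells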
The depositor's hits bear a star; i = inactive; / = not tested or not shown; + = active, no number; ! = not confirmed by another sample. Most compounds without a hit are left out; they make up all but 3.8% or so of the library.

SMILES | MPTP block | aDG glyco up | H9c2 protect | SUMO Mot1 rescue | CR mimetic SO | FAS-TE inh | Yeast Mot1 SUMO | others
CCOc1ccccc1CN1CCN(Cc2ccon2)CC1CCO (configuration not stated) | 1 | 0 | 1 | 817* | 110 | -4 | 0
O=C(CN1CCN(c2nc(-c3ccccc3)cs2)CC1)NNC(=O)c1ccc(Br)cc1 | 0 | 0 | 1 | 656* | 92 | -6 | 2
COc1ccc(CCNC(=O)CNS(=O)(=O)c2ccc(Cl)cc2)cc1 | 4 | 0 | 6 | 4 | 90 | 1 | /
COc1ccc([N+](=O)[O-])cc1NC(=S)NC(NC(C)=O)C(Cl)(Cl)Cl (configuration not stated) | 9 | 0 | 1 | / | 105 | 13 | /
Cc1ccccc1-c1nc(CN2CCCC(C(=O)NCc3cccnc3)C2)c(C)o1 (configuration not stated) | 2 | 0 | -2 | + | 98 | -10 | 0
COc1cc(/C=N/n2cnnc2)ccc1OCc1ccccc1 | 0 | 0 | 0 | 540* | 92 | -7 | 1
Cc1cc(C)n2nc(-c3ccc(Cl)cc3)cc2n1 | 1 | 0 | -4 | 14 | 105 | 7 | / | CR mimetic CP=99;DHE fluor count=101
CCOC(=O)C1=CCN(S(=O)(=O)c2ccc(C)cc2)C1c1ccc(Br)cc1 (configuration not stated) | -2 | 0 | -6 | / | / | 13 | /
COc1cc([N+](=O)[O-])ccc1NC(=O)NCC1CCN(Cc2ccc(Cl)cc2)CC1 | 1 | 3.3* | -11 | 162 | 30* | 6 | / | CR mimetic CP=104;DHE fluor count=111;aDG conf=1
COc1ccc(CNC(=O)c2cc(=O)c3cc(C)cc(C)c3o2)cc1 | 0 | 0 | -4 | + | 97 | 14 | 1
Fc1ccc(CNC(=S)NCc2ccc(F)cc2)cc1 | 29 | 0 | -5 | -1 | 95 | 5 | /
Cc1ccc(SCCC(=O)N/N=C/c2cccnc2)cc1 | 1 | 0 | 3 | -12 | 88 | 0 | /
FC(F)Oc1ccc(NC(=S)NCCc2ccccn2)cc1 | 0 | 0 | 6 | -3 | 100 | -4 | /
CN(C)CC/C=C1\c2ccccc2Sc2ccc(Cl)cc21 | 97* | 0 | 10 | 497*! | 105 | 4 | 0 | Rh123 counter=-6
COc1ccc(/C(N)=N/OC(=O)C2CCCCC2)cc1 | 1 | 0 | -5 | 1 | 95 | 6 | /
O=C(NCc1ccc(F)c(F)c1)c1ccc(-c2ccc(F)c(F)c2)c2ccoc12 | 0 | 1 | -5 | / | / | 21 | /
C=CCNC(=S)NCC1COc2ccccc2O1 (configuration not stated) | 2 | 0 | -2 | 4 | 102 | -12 | /
CNC(=O)[C@H]1O[C@@H](n2cnc3c(NCc4cccc(I)c4)ncnc32)[C@H](O)[C@@H]1O | 4 | 0 | -2 | 5 | 96 | -2 | /
COc1ccccc1OCCCCCc1c(C)n[nH]c1C | 33 | 0 | -14 | -22 | 115 | -6 | /
O=C1c2c(O)ccc(O)c2C(=O)c2c(NCCNCCO)ccc(NCCNCCO)c21 | 106*! | -1 | -10 | -33 | 33* | -1 | / | CR mimetic CP=46*;DHE fluor count=14*;Rh123 counter=-45
CCOC(=O)/C(C#N)=C\c1ccc(CC)s1 | 0 | 0 | -10 | + | 107 | 0 | 0
CC(C)C[C@H](NC(=O)C1CC(=O)N(c2ccc(F)cc2)C1)C(=O)N1CCCCC1 (some centres not stated) | -1 | 1 | 1 | -8 | 91 | -1 | /
CCN(CC)CCNc1ncnc2c1[nH]c1ccc(OC)cc12 | / | / | / | + | 96 | / | 1
OC(COCC(F)(F)C(F)(F)C(F)(F)C(F)F)Cn1c2ccc(Cl)cc2c2cc(Cl)ccc21 (configuration not stated) | 80* | 2 | -20 | 7 | 97 | 56* | / | CR mimetic CP=109;DHE fluor count=93;Rh123 counter=52*
CCCCSCCCNC(=O)CCCN1C(=O)c2ccccc2Sc2ncccc21 | 0 | 0 | -6 | -8 | 101 | 2 | /
SMILES | MPTP block | aDG glyco up | H9c2 protect | SUMO Mot1 rescue | CR mimetic SO | FAS-TE inh | Yeast Mot1 SUMO | others
CC1(C)CCC(=O)N2CC[C@H]3C[C@H](OC(=O)Nc4ccc(Br)cc4)C[C@@H]1[C@H]32 | 69* | 0 | -11 | 805* | 104 | 4 | 0 | Rh123 counter=87*
Cc1ccc(-c2nnc(Nc3ccc4c(c3)OCO4)c3ccccc23)cc1S(N)(=O)=O | 56* | 0 | 1 | / | 110 | 6 | / | CR mimetic CP=99;DHE fluor count=94;Rh123 counter=-7;MPTP abs DR=>100;MPTP cs DR=>80
O=S(=O)(O)c1ccc(N=NNc2ccc(Br)cc2)cc1 | 1 | 0 | 4 | 539* | 88 | 0 | 0
Cc1nc(Nc2ccc(S(=O)(=O)N3CCCCC3C)cc2)c2nnn(Cc3ccccc3)c2n1 (configuration not stated) | 68* | 2 | -26 | 6 | 59* | 44 | / | CR mimetic CP=106;DHE fluor count=109;Rh123 counter=14;MPTP abs DR=i;MPTP cs DR=>80
COc1cc(OC)cc(C(=O)N[C@H](C(=O)Nc2cc(F)ccc2C)C(C)C)c1 | 1 | 0 | 7 | 7 | 106 | 6 | /
N#Cc1cnn2c(=O)[nH]cnc12 | -1 | 0 | 2 | / | / | -4 | /
COCCNC(=O)C1CCCN(C(=O)c2cccnc2Oc2ccccc2)CC1 (configuration not stated) | 0 | 0 | 0 | / | / | -14 | /
CCOc1ccc(Cl)cc1-c1cc(C(=O)Nc2ccc(F)cc2)[nH]n1 | 5 | 0 | -7 | / | / | 23 | /
CC(=O)N1N=C(c2ccc(C(C)(C)C)cc2)OC1(C)C | 69* | 0 | -8 | 536* | 89 | 12 | 0 | Rh123 counter=4;MPTP abs DR=16*;MPTP cs DR=18*
